TDP1 cell noCPT – qHTS for Inhibitors of human tyrosyl-DNA phosphodiesterase 1 (TDP1): qHTS in cells in absence of CPT; AID 686978, 2013; Potency, µM (top dose mostly 46.2 µM), most hits filed as inhibitors; 15% of 420,000 active; DT40 Tdp1-/- hTDP1 cells, no CPT, ATP luminescence, 48 h; further: nearly all actives have a fitted effect of over 55% in size
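Compound effects on proliferation are scored in DT40 Tdp1-/-;hTDP1 cells in the absence of CPT. ATP levels (CellTiter-Glo luminescence) are recorded after a ≥48 hr, 37 °C incubation.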
TDP1 inh – blocks human tyrosyl-DNA phosphodiesterase 1; Potency, µM (top dose mostly 130 µM), usual class: inhibitors; Q9NUW8; recombinant TDP1, AlphaScreen DNA substrate cleavage; 0.28% of 350,000 active; further: nearly all actives have a fitted effect of over 40% in size
Target sequence (Q9NUW8 whole entry, looked up): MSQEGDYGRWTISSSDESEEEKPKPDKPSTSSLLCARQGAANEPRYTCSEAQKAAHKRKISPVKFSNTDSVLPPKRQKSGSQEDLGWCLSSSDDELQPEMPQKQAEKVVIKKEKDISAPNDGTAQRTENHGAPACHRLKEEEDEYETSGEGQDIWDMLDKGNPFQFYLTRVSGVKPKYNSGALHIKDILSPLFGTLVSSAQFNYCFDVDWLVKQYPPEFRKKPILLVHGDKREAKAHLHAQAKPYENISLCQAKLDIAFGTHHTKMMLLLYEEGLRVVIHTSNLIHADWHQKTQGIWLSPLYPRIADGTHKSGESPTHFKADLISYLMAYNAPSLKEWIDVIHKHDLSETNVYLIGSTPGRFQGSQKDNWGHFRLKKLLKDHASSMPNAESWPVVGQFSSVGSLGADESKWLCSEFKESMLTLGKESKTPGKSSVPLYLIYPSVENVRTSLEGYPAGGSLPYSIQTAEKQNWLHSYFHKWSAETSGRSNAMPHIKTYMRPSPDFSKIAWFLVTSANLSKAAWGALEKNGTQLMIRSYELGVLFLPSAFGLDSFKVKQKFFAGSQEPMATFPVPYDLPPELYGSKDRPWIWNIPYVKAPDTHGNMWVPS
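AlphaScreen read-out: signal falls as enzyme removes the 3' tyrosine-FITC from a 5'-biotinylated DNA oligo (15 nM, 5 min, RT). Enzyme was E. coli-made recombinant Tdp1 at 1 nM, exposed to compound for 15 min beforehand; beads 10 ug/ml, 10 min.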
VP16 counter – Gal4-VP16 reporter inhibition counter-screen; 3.5% of 310,000 active; AID 2546; Potency, µM (titrated, usually from 53.6 µM), hits mostly inhibitors; Drosophila S2 Gal4-VP16 UAS-luciferase, luminescence, 20 h;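 further: Gal4-VP16 expression switched on by copper sulfate through the metallothionein promoter; nearly all actives have a fitted effect of over 50% in size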
RORg inh – inhibitors of mouse ROR gamma transcriptional activity | 5.4% of 310,000 active | Potency, µM (top dose mostly 53.6 µM), usual class: inhibitors | AID 2551 | Drosophila S2 Gal4-RORgamma UAS-luciferase reporter, 20 h; further: nearly all actives have a fitted effect of over 60% in size
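A Gal4/UAS one-hybrid system in insect cells: metallothionein-promoter Gal4–ROR gamma fusion plus Photinus luciferase reporter. Copper sulfate 700 uM final, 20 hr ambient incubation, luminescent detection after 10 min with reagent.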
DT40 TDP1 CPT – DT40-hTDP1 cell growth loss with CPT; Potency, µM (highest dose often 46.2 µM), actives largely listed as inhibitors; chicken DT40 Tdp1-/-;hTDP1 cells + 20 nM CPT, ATP luminescence, 48 h; 12% of 420,000 active; further: nearly all actives have a fitted effect of over 55% in size
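Chicken DT40 Tdp1-/- cells complemented with human TDP1, 400 cells/well, exposed to compounds plus 20 nM camptothecin for at least 48 h at 37 C; viability read as ATP content by CellTiter-Glo luminescence.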
Of the large screens only hits and unclear results are named; the others gave an inactive call. Rows were chosen to be rich in hits. Some 19% of all compounds tested hit in one or more screens of this group. The call rests on the fitted dose curve; in most records, active means well fitted curve in the direction sought with a large enough effect; inconclusive means small, poorly fitted or top-dose-only effect, or another doubt; inactive means no such curve, though single readings can be large; an effect the other way counts as inactive or inconclusive.

CC(=O)NC(CCS(C)(=O)=O)C(=O)Nc1cccc(C)c1 (stereo not given)	none
COc1ccccc1N1CCN(C(=O)c2ccc(CS(=O)(=O)c3ccccc3OC)o2)CC1	TDP1 cell noCPT inconclusive, DT40 TDP1 CPT inconclusive
O=C(c1cc2c(ccc3ccccc32)o1)N1CCN(c2ncc(C(F)(F)F)cc2Cl)CC1	TDP1 cell noCPT inconclusive, DT40 TDP1 CPT inconclusive
CCOC(=O)c1[nH]c2c(c1C)C(=O)CC(c1ccc(F)cc1)C2 (stereo not given)	TDP1 cell noCPT 0.651µM, VP16 counter inconclusive, RORg inh inconclusive, DT40 TDP1 CPT 0.731µM
O=C(CSc1nncc(=O)[nH]1)NCc1ccccc1	TDP1 cell noCPT inconclusive, DT40 TDP1 CPT 21µM
COc1ccc(NC(=O)COc2ccccc2Cc2ccccc2)cc1S(N)(=O)=O	TDP1 cell noCPT 15µM, VP16 counter inconclusive, RORg inh inconclusive, DT40 TDP1 CPT 21µM
Cc1ccc(-n2[nH]c(C)c(/C=N/Nc3ccc([N+](=O)[O-])cc3[N+](=O)[O-])c2=O)cc1C	TDP1 cell noCPT 20.6µM, VP16 counter inconclusive, DT40 TDP1 CPT inconclusive
Cc1ccc(C)c(NC(=O)NNC(=O)CCc2ccccc2)c1	none
O=C1NN(c2ccccc2)C(=O)/C1=C/c1ccc(Sc2ccc(Cl)cc2)o1	TDP1 cell noCPT 21µM, DT40 TDP1 CPT inconclusive
COc1cc2cc(C(c3nnnn3C3CCCC3)N3CCc4ccccc43)c(=O)[nH]c2cc1OC (stereo not given)	TDP1 cell noCPT inconclusive, DT40 TDP1 CPT inconclusive
O=C(O)C1=C[C@H](C2CC2)C[C@H](OCc2ccc(CO)cc2)O1	none (no result: TDP1 inh, VP16 counter, RORg inh)
O=C1C2C3C=CC(C3=C(c3ccccc3)c3ccccc3)C2C(=O)N1Cc1ccccc1 (stereo not given)	TDP1 cell noCPT 18.4µM, DT40 TDP1 CPT inconclusive
O=C1CS(=O)(=O)N(Cc2ccccc2F)c2ccc(Br)cc21	none (no result: TDP1 inh, VP16 counter, RORg inh)
O=C(c1ccccc1)N1CCN(c2nc3ccc([N+](=O)[O-])cc3s2)CC1	TDP1 cell noCPT 5.2µM, VP16 counter 8.9µM, RORg inh inconclusive, DT40 TDP1 CPT 6.5µM
Cc1cccc(NC(=O)CN2CCC(C(=O)c3ccc4c(c3)OCCO4)CC2)c1	TDP1 cell noCPT 16.4µM, VP16 counter inconclusive, DT40 TDP1 CPT inconclusive
COc1ccccc1NS(=O)(=O)c1cc(NC(=O)c2cnccn2)ccc1N1CCOCC1	none
Cc1onc(-c2ccccc2)c1C(=O)N1CCN(S(=O)(=O)c2ccccc2Br)CC1	TDP1 cell noCPT 15µM, DT40 TDP1 CPT inconclusive
Brc1ccccc1-n1ncc2c1ncn1nc(Cc3ccccc3)nc21	none (no result: VP16 counter, RORg inh)
O=C(CSc1oc(-c2ccc(F)cc2)nc1S(=O)(=O)c1ccccc1)c1ccc(Cl)cc1	TDP1 cell noCPT 9.2µM, DT40 TDP1 CPT 10µM (no result: VP16 counter, RORg inh)
O=C(O)c1ccccc1-c1ccccc1C(=O)Nc1nc2ccccc2s1	RORg inh inconclusive
COc1ccc(-c2noc(CSc3nc4ccccc4[nH]3)n2)cc1OC	TDP1 cell noCPT 18µM, DT40 TDP1 CPT 23µM (no result: VP16 counter, RORg inh)
COc1cc(OC)c2c(C)cc(=O)oc2c1C(CCN1CCOCC1)c1ccc(N(C)C)cc1 (stereo not given)	TDP1 cell noCPT 16µM, DT40 TDP1 CPT 5.2µM (no result: TDP1 inh)
S=C1NC(c2ccccc2)=NCN1c1ccc(Cl)cc1	VP16 counter inconclusive, RORg inh 11µM
COCCNC(=S)Nc1ccc2nc(N3CCCC3)cc(C)c2c1	RORg inh inconclusive
COc1ccc2c(c1)CCc1c(C(=O)Nc3c(C)nn(Cc4ccc(Cl)c(Cl)c4)c3C)noc1-2	TDP1 cell noCPT 13µM, DT40 TDP1 CPT 11.6µM (no result: VP16 counter, RORg inh)
O=C(CSc1nc2[nH]ncc2c(=O)[nH]1)NCc1ccccc1	none
C=CCOC1=CS(=O)(=O)N(Cc2ccc(Br)cc2)c2ccc(Br)cc21	TDP1 cell noCPT inconclusive, DT40 TDP1 CPT 16µM (no result: TDP1 inh, VP16 counter, RORg inh)
